# Results from PubChem BioAssay AID2546 (National Center for Advancing Translational Sciences (NCATS), 2010).
# Hit rate of the full screen: of about 310,000 compounds, about 11,000 (3.5%) were called active. Not shown: some 8% with an inconclusive outcome. Only a selection was taken, and actives are over-represented in it overall. Unmarked numbers belong to inactive results. Calls come from the whole dose curve; as a rule, active = well fitted inhibition curve with a large enough effect; inconclusive = small, poorly fitted or top-dose-only effect, or effect the other way; inactive = flat fitted curve, though single readings scatter.
# Assay: VP16 counterscreen qHTS for inhibitors of ROR gamma transcriptional activity;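 note: Gal4-VP16 expression switched on by copper sulfate through the metallothionein promoter; nearly all actives have a fitted effect of over 50% in size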
# Settings: Drosophila S2 Gal4-VP16 UAS-luciferase, luminescence, 20 h; series mostly up to 53.6 µM; activity, negative = inhibition: at the top concentration
# % is set by controls: 0 for no effect and ±100 for the full control effect; potency is the fitted concentration of half-maximal effect.
SMILES,"activity, negative = inhibition [%]",Potency
O=C(COc1ccccc1)NCCc1nc2ccccc2[nH]1,-0.523,
COc1ccc(S(=O)(=O)NCCc2cc3ccc(C)c(C)c3[nH]c2=O)cc1,6.83,
COc1cc(SC)ccc1C(=O)NCCOc1ccccc1Cl,4.25,
Cc1nc2ccc(S(=O)(=O)N(C)CC(=O)NC(C)c3ccccc3)cc2s1 (stereo not given),13.1,
O=C(CO/N=C/c1ccccc1O)NNC(=O)c1ccccc1Cl,,14.1 µM (active)
COc1cccc(CNC(=O)COc2cc(O)c3c(c2)OC(C)(C)CC3=O)c1,3.82,
CCC1=Nc2cc(C(=O)NCCN3CCCC3)ccc2Sc2ccc(C)cc21,-4.97,
O=C(N/N=C/c1ccccn1)C12CC3CC(CC(C3)C1)C2,,20 µM (active)
CN1CCN(C(=O)c2cnn(-c3ccccc3)c2NC(=O)c2ccc([N+](=O)[O-])cc2)CC1,-10.9,
Cc1ccc(CNC(=O)CCS(=O)(=O)c2ccc3c(c2)CC(C)N3C(=O)C2CC2)o1 (stereo not given),-9.65,
Cc1ccc(NC(=O)C/C(N)=N/O)cc1Cl,-2.54,
Cc1cc(Br)ccc1NC(=S)NC1CCCC1,,5.62 µM (active)
CCN(CC)CC(=O)Nc1sc2c(c1C(=O)c1ccccc1C)CCC2,,17.8 µM (active)
Cc1nnc(NC(=O)Nc2ccc(Cl)c(Cl)c2)s1,1.23,
CCCn1c(=S)[nH]c2ccc(C(F)(F)F)cc21,1.78,
S=c1[nH]nc(-c2cccs2)n1/N=C/c1cccs1,-3.28,
CC(=O)NCC(=O)NC1CCCc2c1cnn2-c1ccccc1F (stereo not given),-5.41,
COc1ccc(S(=O)(=O)Nc2ccc3oc(C)c(C(C)=O)c3c2)cc1,,11.2 µM (active)
Cc1csc(=Nc2ccccc2)n1CCO,1,
COc1ccc(N2C(=O)C(Cc3ccccc3)NC2=S)cc1 (stereo not given),2.35,
COc1ccc(-c2csc(NC(=O)c3ccc(N4C(=O)CCC4=O)cc3)n2)cc1OC,-0.532,
COc1ccc(CNC(=O)c2cc(C(=O)C3CC3)c[nH]2)cc1,,22.4 µM (active)

SMILES,"activity, negative = inhibition [%]",Potency
COc1cc2ccccc2cc1C(=O)Nc1ccc(NC(=O)c2cccs2)cc1,-13.3,
Cc1ccc(OCc2cc(C(=O)N(C)CCc3ccccc3)no2)cc1C,-6.16,
O=C(N/C(=C\c1ccc([N+](=O)[O-])cc1)C(=O)N1CCOCC1)c1cccc(Br)c1,-11.1,
O=C(/C=C/c1ccc(F)cc1)NCCNC(=O)/C=C/c1ccc(F)cc1,0.732,
Cc1cc(/C=N/NC(=O)CC2(C)OCCO2)c(C)n1-c1ccc(Cl)c(Cl)c1,,12.6 µM (active)
O=S(=O)(Nc1ccccc1Cl)c1cccc2nsnc12,2.44,
Cn1nccc1CNC(=O)c1ccnn1C,-7.45,
COc1ccc(-c2[nH]ncc2/C=N/NC(=O)c2cc(Br)ccc2O)c(OC)c1,,0.891 µM (active)
CCNC(=S)N(CCN(CC)CC)Cc1cc2cc3c(cc2[nH]c1=O)OCCO3,6.76,
Cc1c(C)c2ccc(OCC(=O)N3CCC(C(=O)O)CC3)c(C)c2oc1=O,-14.8,
CC1CC(C)(C)NC(=S)N1CCC(=O)N1CCN(Cc2ccccc2)CC1 (stereo not given),-2.35,
COc1cccc(-n2cc(C(=O)O)c3ccccc3c2=O)c1,-0.477,
Cc1ccc(NC(=O)NC(=O)c2ccccc2)cc1F,-12.3,
CC1(C)NC(=O)N(CC(=O)Nc2cc(C(F)(F)F)cc(C(F)(F)F)c2)C1=O,-11.9,
CN(C)S(=O)(=O)c1cccc(NC(=O)COC(=O)c2cc(=O)[nH]c(=O)[nH]2)c1,-2.27,
Cc1cccc(C(=O)NCC(=O)OCC(=O)N2CC3(C)CC2CC(C)(C)C3)c1 (stereo not given),-8.87,
Cc1ccc(CNS(=O)(=O)c2ccc3c(c2)N(C)CCO3)cc1,-0.865,
S=C(NCc1cccnc1)Nc1ccc(Cl)cc1Cl,-10,
O=C(N/N=C/c1sc(N2CCCCC2)nc1-c1cccs1)c1cccnc1,,10 µM (active)
COC(=O)c1sccc1NC(=O)COc1ccc(Cl)cc1,-1.35,
COc1ccc(C(=O)N(C)CC(O)c2ccccc2)cc1OC1CCN(C(C)=O)CC1 (stereo not given),-0.542,
C/C(=N\NC(=O)Cc1ccc(F)cc1)c1ccc(F)cc1,-9.44,

SMILES,"activity, negative = inhibition [%]",Potency
Cc1cc(C(=O)NCCCc2ccccc2)no1,4.71,
CC(C)(C)c1ccc(Cn2nnc3c(=O)[nH]c(C4CCCN(C(=O)c5ccco5)C4)nc32)cc1 (stereo not given),-1.24,
O=S(=O)(Cc1cc(Cl)nc(-c2cccnc2)n1)c1ccccc1,-13.2,
CCc1ccc(NC2Nc3cc(C)nn3S2)cc1 (stereo not given),,5.01 µM (active)
Cc1cc(=O)[nH]c(Nc2cccc(Br)c2)n1,-6.76,
C=CCNC(=S)NNC(=O)c1ccc(Br)o1,-22.5,
COc1ccc(C(=O)NC(=S)Nc2ccc(N3CCCC3)cc2)cc1OC,,0.891 µM (active)
C=C(C)COc1ccc(-c2n[nH]c(C)c2-c2ccccc2)c(O)c1,,3.16 µM (active)
C/C(=N/OC(=O)c1ccc(Br)cc1)c1ccc(C)cc1,-11,
CC1CN(C(=S)Nc2cccc(F)c2)CC(C)O1 (stereo not given),-1.44,
C=CCNC(=S)NNC(=O)c1cc(Cl)ccc1OC,-14,
CC(=O)c1ccc(NC(=O)c2ccc(-n3cncn3)c([N+](=O)[O-])c2)cc1,-10.1,
Cc1ccccc1OC/C(O)=C(\C#N)c1nc2ccccc2[nH]1,-17.7,
COc1ccccc1CNC(=O)C1CCN(S(=O)(=O)c2ccc3c(c2)CC(C)N3C(=O)C2CC2)CC1 (stereo not given),1.44,
CCOC(=O)N1CCN(C(=O)C2CCN(c3ncnc4c3sc3cccc(F)c34)CC2)CC1,-1.75,
CCc1ccc(/C=C2\SC(N3CCOCC3)=NC2=O)cc1,-8.68,
Cc1cccc(C(=O)NC(=S)N2CCN(c3ccc([N+](=O)[O-])cc3)CC2)c1,,1 µM (active)
COc1cc(/C=N/Nc2ccc(C)cc2)cc(Br)c1O,-1.91,
O=C(NCc1ccc(Cl)cc1)NCc1ccc(Cl)cc1,1.13,
COC(=O)c1cccnc1NC(=S)NC(C)C,,4.47 µM (active)
Cc1onc(C(=O)NN)c1C(=O)N1CCN(C(c2ccccc2)c2ccccc2)CC1,-9.37,
